Hits are enriched below; roughly 21% of the tested compounds scored in any of these assays.
IL1B secr inh = blocks inflammasome-driven IL-1 beta release; THP-1 LPS/ATP IL-1B secretion, AlphaLISA, 16 h; hits give low values; activity change, % at 57.5 µM; hit rate 4.7% among 360,000; AID 743279; in the data active means activity change below about -50%; inconclusive means mostly about -30% to -49%
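THP-1 cells pretreated 1 hr with compounds (up to 57.5 uM final), then stimulated with LPS (250 ng/mL final) plus ATP (1.25 mM final); secreted IL-1B measured by AlphaLISA after 16 hr, decreased signal indicating inhibition.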
Gal4-VP16 FLuc = counter-screen for ROR gamma inhibitors: Gal4-VP16 reporter; Potency, µM (top dose mostly 53.6 µM), without a hit: at the highest dose activity, negative = inhibition, hits mostly inhibitors; hit rate 3.5% among 310,000; Drosophila S2 Gal4-VP16 UAS-luciferase, luminescence, 20 h;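 further: Gal4-VP16 expression switched on by copper sulfate through the metallothionein promoter; potency means the concentration at half of the fitted maximal effect; nearly all actives have a fitted effect of over 50% in size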
TDP1 cell noCPT = qHTS for Inhibitors of human tyrosyl-DNA phosphodiesterase 1 (TDP1): qHTS in cells in absence of CPT. DT40 Tdp1-/- hTDP1 cells, no CPT, ATP luminescence, 48 h. Potency, µM (titrated, usually from 46.2 µM), inactives show at the top dose activity change, negative = growth inhibition, most hits filed as inhibitors. hit rate 15% among 420,000; further: potency means the concentration at half of the fitted maximal effect; nearly all actives have a fitted effect of over 55% in size
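Cells were dispensed at 400 per well, compounds added by pin tool, plates incubated ≥48 hr at 37 °C, then CellTiter-Glo added for 30 min at room temperature before luminescence reading. Line: DT40 Tdp1-/- complemented with hTDP1; camptothecin omitted.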
DT40 TDP1 CPT = growth inhibition of DT40 Tdp1-/-;hTDP1 cells with camptothecin (screen for TDP1 inhibitors) | chicken DT40 Tdp1-/-;hTDP1 cells + 20 nM CPT, ATP luminescence, 48 h | Potency, µM (top dose mostly 46.2 µM), without a hit: top-dose activity change, negative = growth inhibition, hits mostly inhibitors | hit rate 12% among 420,000; further: potency means the concentration at half of the fitted maximal effect; nearly all actives have a fitted effect of over 55% in size
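Chicken DT40 Tdp1-/- cells stably complemented with human TDP1 were seeded at 400 cells/well in medium containing 20 nM camptothecin, exposed to pin-transferred compounds, and grown at 37 °C for at least 48 hr. Viability was read as ATP luminescence.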
ELG1 DNA repair = inhibitors of ELG1-dependent DNA repair in HEK293T cells | HEK293T ELG1-luciferase reporter, luminescence, 16 h; DNA damage induced by 5-fluorouridine | Potency, µM (titrated, usually from 46.1 µM), for inactives: top-dose activity change, negative = inhibition, most hits filed as inhibitors | hit rate 2.3% among 330,000 | AID 504467; further: potency means the concentration at half of the fitted maximal effect; nearly all actives have a fitted effect of over 55% in size
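5-Fluorouridine DNA damage + compound/DMSO, 2,000 cells/well, 16 h, 37 °C/5% CO2. ONE-Glo, 30 min RT, luminescence. Readout = decrease in reporter signal.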
RORgamma inh = inhibitors of mouse ROR gamma transcriptional activity; P51450; Drosophila S2 Gal4-RORgamma UAS-luciferase reporter, 20 h; Potency, µM (doses to about 53.6 µM), inactives show at the top dose activity change, negative = inhibition, usual class: inhibitors; hit rate 5.4% among 310,000; further: potency means the concentration at half of the fitted maximal effect; nearly all actives have a fitted effect of over 60% in size
Target sequence (P51450 whole entry, looked up, the tested form may be a part): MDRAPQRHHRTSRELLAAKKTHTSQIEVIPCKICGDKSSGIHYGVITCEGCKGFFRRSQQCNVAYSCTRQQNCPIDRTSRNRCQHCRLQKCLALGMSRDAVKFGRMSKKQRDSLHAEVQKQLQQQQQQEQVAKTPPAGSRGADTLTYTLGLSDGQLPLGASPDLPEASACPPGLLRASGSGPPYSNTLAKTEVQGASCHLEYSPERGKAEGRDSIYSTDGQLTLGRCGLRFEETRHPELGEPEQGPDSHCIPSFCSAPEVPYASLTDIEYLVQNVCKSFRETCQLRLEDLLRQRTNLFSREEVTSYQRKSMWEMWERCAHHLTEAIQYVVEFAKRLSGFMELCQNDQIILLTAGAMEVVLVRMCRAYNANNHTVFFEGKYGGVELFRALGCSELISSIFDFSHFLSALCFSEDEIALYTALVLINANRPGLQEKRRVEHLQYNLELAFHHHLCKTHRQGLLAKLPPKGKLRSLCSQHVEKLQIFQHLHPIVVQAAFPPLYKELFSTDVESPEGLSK
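Using a luciferase readout, inhibitors were identified by reduced reporter activity in Drosophila cells coexpressing a copper-inducible Gal4–ROR gamma fusion and UAS-driven Photinus luciferase, incubated 20 hr after 700 uM copper sulfate.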
* marks the source's active call; other numbers are inactive results; ? = inconclusive; . = no result shown; [ ] = another dose, or the depositor's remark. Unless noted, the call rests on the fitted dose curve; in most records, active means well fitted curve in the direction sought with a large enough effect; inconclusive means small, poorly fitted or top-dose-only effect, or another doubt; inactive means no such curve, though single readings can be large; an effect the other way counts as inactive or inconclusive. On the % scale 0 is the no-effect control and ±100 the full control effect.

SMILES	IL1B secr inh	Gal4-VP16 FLuc	TDP1 cell noCPT	DT40 TDP1 CPT	ELG1 DNA repair	RORgamma inh
CN1CCN(C(=O)c2cnn3c(C(F)(F)F)cc(-c4cccs4)nc23)CC1	-2	2%	-30%	6%	5.8µM*	15%
CCN1CCN(Cc2ccc(NC(=O)c3cc(NC(=O)c4cnnc5ccccc45)cc(OC)c3)cc2C(F)(F)F)CC1	3	-1%	6.5µM*	8.2µM*	2%	?
Cc1ccc(CNC(=O)c2ccc(N3CCC4(CC3)CC(c3cccc(Br)c3)=NO4)c(NC(=O)c3ccco3)c2)cc1	-21	.	-28%	-4%	-22%	.
CSc1ccccc1C(=O)Nc1ccccc1C(=O)NC(C)C	1	1%	?	23µM*	-16%	6%
Oc1ccc(/C=C/c2nc(-c3ccccc3O)n(-c3ccccc3)n2)cc1	-66*	?	?	?	-7%	?
CC(C)(C)OC(=O)N(CCc1ccccc1)Cc1ccc(OCc2cccc(NC(=O)C3CCCC3)c2)cc1	-19	.	6.5µM*	5.2µM*	.	.
O=C(N/N=C/c1cccs1)c1cccc2cc[nH]c12	-25	?	?	?	-4%	2.8µM*
COc1cccc(NC(=O)CN(C)C(C)C(=O)N2CCCC2)c1 (configuration not stated)	-1	.	-1%	-3%	16%	.
COc1cccc(C#Cc2c(CO)[nH]c3ccccc23)c1	19	.	?	18µM*	25%	.
O=C(COC(=O)CCSc1ccc(F)cc1)NCc1ccc(F)cc1	3	.	-1%	?	5%	.
N#Cc1c(NC(=S)NC(=O)c2ccccc2)sc2c1CCC2	0	-83%	?	18µM*	?	-42%[10 µM]
Nc1nc(N)c(N=Nc2ccccc2)c(=O)[nH]1	?	.	5.8µM*	21µM*	.	.
COc1ccc(CC(=O)Nc2ccc3c(c2)CCC3)cc1OC	-21	?	9.2µM*	?	10µM*	25%
CCn1c(=O)cc(SCC(=O)Nc2ccc(Cl)cc2)c2ccccc21	-4	-9%	-17%	20%	?	19%
COc1ccc2[nH]cc(/C=C/C(=O)c3ccccc3)c2c1	-104*	2%	?	?	?	24%
O=C(COc1ccccc1)Nc1cccc(-c2ccc(N3CCOCC3)nn2)c1	-14	.	9.2µM*	?	?	.
CC1(C)CC(=O)C2=C(C1)OC(N)=C(C#N)C2c1ccccc1[N+](=O)[O-] (configuration not stated)	5	-5%	?	21µM*	0%	15%
COc1ccc(C(=O)Nn2cnnc2)cc1OC	12	-15%	-5%	1%	5%	-1%
CCCCN(CCCC)Cc1cc(=O)oc2cc(OC)c(Cl)cc12	-4	.	?	?	.	.
C=CCn1c(SCC(=O)N2CCOCC2)nc2sc(C)c(C)c2c1=O	-13	-5%	-29%	-19%	-4%	10%
O=C(Oc1cccc(OC(=O)c2ccco2)c1)c1ccco1	0	-6%	-12%	-3%	2%	20%
Cc1occc1-c1nc(-c2ccccn2)no1	1	?	?	-22%	?	13µM*
Cc1cc(C)c(C#N)c(N2CCN(C(=O)C3COc4ccccc4O3)CC2)n1 (configuration not stated)	0	.	?	?	?	.
COc1cc(OC)cc(C(=O)NC(=S)Nc2cccnc2)c1	-27	-19%	?	-1%	12%	24%
Cc1ccccc1OCC(=O)Nc1cc(C)c(O)c(-c2nc3ccccc3o2)c1	.	.	?	10µM*	.	.
SMILES	IL1B secr inh	Gal4-VP16 FLuc	TDP1 cell noCPT	DT40 TDP1 CPT	ELG1 DNA repair	RORgamma inh
O=C(Nc1nnc(N2CCCCCC2)s1)Nc1ccccc1C(F)(F)F	.	.	-30%	-5%	.	.
COC(=O)c1c(NC(=O)COC(=O)c2ccccc2O)sc2c1CCCCC2	20	-13%	-16%	13%	13%	-9%
CC1=CC(=C2C(=O)c3ccccc3C2=O)C=C(C)N1C	-25	-4%	?	14%	?	-7%
CC(/C=C/c1ccco1)=N/NC(=O)CNc1ccccc1C	-13	?	-11%	4%	5%	-17%
Nc1c(S(=O)(=O)c2ccccc2)nnn1-c1ccccc1	-7	0%	-18%	-16%	1%	7%
COc1ccnc(NCc2cccc(C(F)(F)F)c2)c1C#N	-9	-2%	-5%	12%	-6%	-15%
O=C(CCCn1c(=O)[nH]c2ccsc2c1=O)NC1CCCCC1	-7	3%	-3%	-8%	11%	1%
CCC1(C2CCN(Cc3cc4ccccc4o3)CC2)NC(=O)N(CC2COc3ccccc3O2)C1=O (configuration not stated)	.	.	21µM*	?	.	.
CN1CC=C2C(C#N)=C(N)C(C#N)(C#N)C(c3cccc(Cl)c3Cl)C2C1 (configuration not stated)	-103*	14%	?	23µM*	-13%	?
C/C(CCN1CCc2nc(-c3ccccc3)c(-c3ccccc3)cc2C1)=N\OC[C@@H](O)[C@@H]1O[C@@H]2OC(C)(C)O[C@@H]2[C@H]1O	.	-9%[10 µM]	.	.	.	-25%[10 µM]
Cc1ccc(NC(=O)C2CC(Cl)=CCC2C(=O)O)c([N+](=O)[O-])c1 (configuration not stated)	9	2%	?	5%	5%	-11%
COc1cc(C#Cc2c(C=O)n(C)c3ccccc23)cc(OC)c1	28	.	23µM*	?	?	.
COc1ccc(C(=O)Cn2c(N3CCOCC3)nc3c2c(=O)n(C)c(=O)n3C)cc1	.	-9%	.	.	3%	22%
COc1ccccc1NC(=O)c1c(NC(=O)CCC(=O)O)sc2c1CCCCC2	-9	-28%	-16%	-18%	10%	-14%
CCC(C)c1ccc(NC(=O)c2ccco2)cc1 (configuration not stated)	0	7.9µM*	?	?	?	20µM*
CC1(NC(=O)CC(c2ccccc2)(c2ccccc2)c2ccccc2)CCN(CCCc2ccccc2)C1=O (configuration not stated)	-13	.	21µM*	23µM*	?	.

Compound activity from PubChem.
